Laboratory results published in PubChem BioAssay (NCATS).
Inconclusive results are not listed. Values without a mark were called inactive. Calls of active or inactive are those of the source. Calls follow the shape of the dose curve; as a rule, active = well fitted cell-killing curve with a large enough effect; inconclusive = small, poorly fitted or top-dose-only effect, or effect the other way; inactive = no such curve, though single readings can be large or run the other way.

assay: Quantitative highthroughput screen to assess conditional lethalithy of SEM cells grown in Human Plasma-Like Medium with dialyzed fetal bovine serum (HPLM+ds) (AID 1963882); settings: SEM B-ALL cells in HPLM+ds, CellTiter-Glo viability, 48 h; series mostly up to 45.8 µM; viability: at the top concentration
How it was run: (§1)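 Each medium arm—HPLM with 10% dialyzed FBS, or RPMI1640 with 5 mM glucose and 10% untreated or dialyzed FBS—was screened against an 11-point, 3-fold compound titration for 48 h at 37 °C, with CellTiter-Glo luminescence as endpoint.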
Also: nearly all actives have a fitted effect of over 35% in size.
Potency is read from the fitted curve at half-maximal effect.

Question: Which Potency does the source give for `CO[C@@H]1[C@H](N(C)C(=O)c2ccccc2)C[C@H]2O[C@]1(C)n1c3ccccc3c3c4c(c5c6ccccc6n2c5c31)C(=O)NC4` here?
Answer: Its Potency is 0.662 µM (active).

Question: For `O=C(Nc1ncc(-c2cc(C(F)F)nn2-c2c(Cl)cccc2Cl)s1)C1CC1`, which Potency is on record?
Answer: The Potency was 1.32 µM (active).

Question: With `CCCCCCCCCCCC(CC1OC(=O)C1CCCCCC)OC(=O)C(CC(C)C)NC=O` (configuration not stated) as the compound, how does the Potency read?
Answer: Its Potency is 18.7 µM (active).

Question: For `NC(=NCc1ccccc1)NC(=O)c1nc(Cl)c(N)nc1N`, which “viability” value is on record?
Answer: The value was 73.9%.

Question: Which “viability” value does the source give for `CC(C)C(=O)Nc1ccc([N+](=O)[O-])c(C(F)(F)F)c1` here?
Answer: Its value is 103%.

Question: With `O=c1cc(-c2ccccc2)oc2cc(O)cc(O)c12` as the compound, how does the Potency read?
Answer: Its Potency is 16.6 µM (active).

Question: With `O=C(O)c1cn(C2CC2)c2cc(N3CCNCC3)c(F)cc2c1=O` as the compound, how does the Potency read?
Answer: The Potency was 16.6 µM (active).

Question: With `CN(C)c1nc(Cc2ccc(NC(=O)c3ccc4ccccc4c3)cc2)nc(Cl)c1CC(=O)O` as the compound, how does the “viability” value read?
Answer: The value was 102%.

Question: With `O=C(O)CCCCC(CCSCc1ccccc1)SCc1ccccc1` (configuration not stated) as the compound, how does the “viability” value read?
Answer: The value was 94.1%.

Question: Which “viability” value does the source give for `Cc1c(C(=O)NN2CCCCC2)nn(-c2ccc(Cl)cc2Cl)c1-c1ccc(Cl)cc1` here?
Answer: Its value is 75.5%.

Question: For `Nc1nc(NCCNc2ncc(-n3ccnc3)c(-c3ccc(Cl)cc3Cl)n2)ccc1[N+](=O)[O-]`, which “viability” value is on record?
Answer: Its value is 85.4%.

Question: With `N#CNC(=NCCCCCCOc1ccc(Cl)cc1)Nc1ccncc1` as the compound, how does the “viability” value read?
Answer: Its value is 4.18%.

Question: Which “viability” value does the source give for `Cc1ccnc2c1NC(=O)c1cccnc1N2C1CC1` here?
Answer: The value was 120%.

Question: For `COc1cc(C(=O)N2CCC(N3CCN(C)CC3)CC2)ccc1Nc1ncc2c(n1)N(C)c1ccccc1C(=O)N2C`, which Potency is on record?
Answer: Its Potency is 3.72 µM (active).

Question: For `COc1ccc2c(c1)CC[C@@H](CN(C)CC(=O)O)[C@H]2c1ccccc1`, which Potency is on record?
Answer: The Potency was 2.35 µM (active).

Question: For `C[N+](C)([O-])CCNc1ccc(NCC[N+](C)(C)[O-])c2c1C(=O)c1c(O)ccc(O)c1C2=O`, which Potency is on record?
Answer: The Potency was 1.18 µM (active).

assay: Quantitative highthroughput screen to assess conditional lethalithy of SEM cells grown in RPMI1640 with unreated serum (RPMI+s) (AID 1963883); settings: SEM B-ALL cells, CellTiter-Glo viability, 48 h; series mostly up to 45.8 µM; viability: at the top concentration;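 as to viability: 100% = DMSO wells and 0% = empty wells without cells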
How it was run: as §1

Question: With `CO[C@@H]1[C@H](N(C)C(=O)c2ccccc2)C[C@H]2O[C@]1(C)n1c3ccccc3c3c4c(c5c6ccccc6n2c5c31)C(=O)NC4` as the compound, how does the Potency read?
Answer: The Potency was 0.743 µM (active).

Question: For `Nc1nc2c(c(=O)[nH]1)N(C=O)[C@H](CNc1ccc(C(=O)N[C@@H](CCC(=O)O)C(=O)O)cc1)CN2`, which “viability” value is on record?
Answer: The value was 91.1%.

Question: For `O=C(Nc1ncc(-c2cc(C(F)F)nn2-c2c(Cl)cccc2Cl)s1)C1CC1`, which Potency is on record?
Answer: Its Potency is 1.18 µM (active).

Question: Which Potency does the source give for `CCCCCCCCCCCC(CC1OC(=O)C1CCCCCC)OC(=O)C(CC(C)C)NC=O` (configuration not stated) here?
Answer: Its Potency is 5.9 µM (active).

Question: With `CS(=O)(=O)N(Cc1ccco1)CC(O)Cn1c2ccccc2c2ccccc21` (configuration not stated) as the compound, how does the Potency read?
Answer: Its Potency is 14.8 µM (active).

Question: For `CC(C)C(=O)Nc1ccc([N+](=O)[O-])c(C(F)(F)F)c1`, which “viability” value is on record?
Answer: Its value is 94.7%.

Question: With `O=c1cc(-c2ccccc2)oc2cc(O)cc(O)c12` as the compound, how does the Potency read?
Answer: The Potency was 11.8 µM (active).

Question: With `O=c1ncn2nc(Sc3ccc(F)cc3F)ccc2c1-c1c(Cl)cccc1Cl` as the compound, how does the Potency read?
Answer: Its Potency is 16.6 µM (active).

Question: For `O=C1c2c(O)ccc(O)c2C(=O)c2c(NCCNCCO)ccc(NCCNCCO)c21`, which Potency is on record?
Answer: The Potency was 0.235 µM (active).

Question: With `CCc1c2c(nc3ccc(O)cc13)-c1cc3c(c(=O)n1C2)COC(=O)[C@]3(O)CC` as the compound, how does the Potency read?
Answer: Its Potency is 0.0083 µM (active).

Question: For `CC1(COc2ccc3c(c2)ncn3-c2ccc3cccc(N4CCC(N)CC4)c3n2)COC1`, which Potency is on record?
Answer: Its Potency is 0.0209 µM (active).

Question: Which “viability” value does the source give for `CN(C)c1nc(Cc2ccc(NC(=O)c3ccc4ccccc4c3)cc2)nc(Cl)c1CC(=O)O` here?
Answer: The value was 111%.

Question: With `O=C(O)CCCCC(CCSCc1ccccc1)SCc1ccccc1` (configuration not stated) as the compound, how does the “viability” value read?
Answer: Its value is 86.8%.

Question: Which “viability” value does the source give for `Cc1c(C(=O)NN2CCCCC2)nn(-c2ccc(Cl)cc2Cl)c1-c1ccc(Cl)cc1` here?
Answer: Its value is 81.8%.

Question: With `CC(=O)c1c(C)c2cnc(Nc3ccc(N4CCNCC4)cn3)nc2n(C2CCCC2)c1=O` as the compound, how does the Potency read?
Answer: The Potency was 4.69 µM (active).

Question: Which “viability” value does the source give for `Nc1nc(NCCNc2ncc(-n3ccnc3)c(-c3ccc(Cl)cc3Cl)n2)ccc1[N+](=O)[O-]` here?
Answer: The value was 91.7%.

Question: For `C#Cc1cccc(Nc2ncnc3cc(OCCOC)c(OCCO)cc23)c1`, which Potency is on record?
Answer: Its Potency is 20.9 µM (active).

Question: With `Cc1cc(-c2ccc(CC(=O)Nc3ccc(-c4cccnc4)cc3)cc2)ccn1` as the compound, how does the Potency read?
Answer: The Potency was 10.5 µM (active).

Question: With `Cc1ccnc2c1NC(=O)c1cccnc1N2C1CC1` as the compound, how does the “viability” value read?
Answer: Its value is 102%.

Question: For `CNC(=O)Nc1ccc(-c2nc(N3CC4CCC(C3)O4)c3cnn(C4CCC5(CC4)OCCO5)c3n2)cc1`, which Potency is on record?
Answer: The Potency was 0.0418 µM (active).

Question: With `COc1ccc2c(c1)CC[C@@H](CN(C)CC(=O)O)[C@H]2c1ccccc1` as the compound, how does the Potency read?
Answer: The Potency was 2.64 µM (active).

Question: With `C[N+](C)([O-])CCNc1ccc(NCC[N+](C)(C)[O-])c2c1C(=O)c1c(O)ccc(O)c1C2=O` as the compound, how does the Potency read?
Answer: Its Potency is 0.296 µM (active).

assay: Quantitative highthroughput screen to assess conditional lethalithy of SEM cells grown in RPMI1640 with dialyzed fetal bovine serum (RPMI+ds) (AID 1963884); settings: SEM B-ALL cells, RPMI+dialyzed FBS, CellTiter-Glo viability, 48 h; series mostly up to 45.8 µM; viability: at the top concentration;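 as to viability: 100% = DMSO control wells and 0% = empty wells without cells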
How it was run: as §1

Question: Which Potency does the source give for `CO[C@@H]1[C@H](N(C)C(=O)c2ccccc2)C[C@H]2O[C@]1(C)n1c3ccccc3c3c4c(c5c6ccccc6n2c5c31)C(=O)NC4` here?
Answer: The Potency was 0.743 µM (active).

Question: For `Nc1nc2c(c(=O)[nH]1)N(C=O)[C@H](CNc1ccc(C(=O)N[C@@H](CCC(=O)O)C(=O)O)cc1)CN2`, which “viability” value is on record?
Answer: The value was 96.1%.

Question: For `O=C(Nc1ncc(-c2cc(C(F)F)nn2-c2c(Cl)cccc2Cl)s1)C1CC1`, which Potency is on record?
Answer: Its Potency is 1.32 µM (active).

Question: For `CCCCCCCCCCCC(CC1OC(=O)C1CCCCCC)OC(=O)C(CC(C)C)NC=O` (configuration not stated), which Potency is on record?
Answer: The Potency was 11.8 µM (active).

Question: For `NC(=NCc1ccccc1)NC(=O)c1nc(Cl)c(N)nc1N`, which Potency is on record?
Answer: Its Potency is 14.8 µM (active).

Question: For `CC(C)C(=O)Nc1ccc([N+](=O)[O-])c(C(F)(F)F)c1`, which “viability” value is on record?
Answer: Its value is 88.6%.

Question: For `O=c1cc(-c2ccccc2)oc2cc(O)cc(O)c12`, which Potency is on record?
Answer: Its Potency is 16.6 µM (active).

Question: Which Potency does the source give for `O=C1c2c(O)ccc(O)c2C(=O)c2c(NCCNCCO)ccc(NCCNCCO)c21` here?
Answer: Its Potency is 0.332 µM (active).

Question: Which Potency does the source give for `CCc1c2c(nc3ccc(O)cc13)-c1cc3c(c(=O)n1C2)COC(=O)[C@]3(O)CC` here?
Answer: Its Potency is 0.0105 µM (active).

Question: With `O=C(O)c1cn(C2CC2)c2cc(N3CCNCC3)c(F)cc2c1=O` as the compound, how does the Potency read?
Answer: Its Potency is 3.72 µM (active).

Question: With `CN(C)c1nc(Cc2ccc(NC(=O)c3ccc4ccccc4c3)cc2)nc(Cl)c1CC(=O)O` as the compound, how does the “viability” value read?
Answer: Its value is 104%.

Question: With `O=C(O)CCCCC(CCSCc1ccccc1)SCc1ccccc1` (configuration not stated) as the compound, how does the “viability” value read?
Answer: The value was 80.5%.

Question: With `Cc1c(C(=O)NN2CCCCC2)nn(-c2ccc(Cl)cc2Cl)c1-c1ccc(Cl)cc1` as the compound, how does the “viability” value read?
Answer: The value was 74.8%.

Question: With `Cc1cc(Nc2cc(NC(=O)c3c(Cl)cccc3Cl)ccn2)nc(N)n1` as the compound, how does the Potency read?
Answer: The Potency was 1.05 µM (active).

Question: For `CC(=O)c1c(C)c2cnc(Nc3ccc(N4CCNCC4)cn3)nc2n(C2CCCC2)c1=O`, which Potency is on record?
Answer: Its Potency is 5.26 µM (active).

Question: Which “viability” value does the source give for `N#CNC(=NCCCCCCOc1ccc(Cl)cc1)Nc1ccncc1` here?
Answer: Its value is 2.72%.

Question: With `Cc1cc(-c2ccc(CC(=O)Nc3ccc(-c4cccnc4)cc3)cc2)ccn1` as the compound, how does the Potency read?
Answer: The Potency was 8.33 µM (active).

Question: For `Cc1ccnc2c1NC(=O)c1cccnc1N2C1CC1`, which “viability” value is on record?
Answer: The value was 96.2%.

Question: With `C[N+](C)([O-])CCNc1ccc(NCC[N+](C)(C)[O-])c2c1C(=O)c1c(O)ccc(O)c1C2=O` as the compound, how does the Potency read?
Answer: The Potency was 0.743 µM (active).
